# Unmarked numbers belong to inactive results. Inconclusive results are not listed. A call without a number means that no potency is given here. Activity calls are given as the source filed them. Unless noted, calls come from the whole dose curve; as a rule, active = well fitted curve in the direction sought with a large enough effect in the repeat runs; inconclusive = weak or mixed curves; inactive = no such curve, though single readings can be large; an effect the other way counts as inactive or inconclusive.
# How the values were obtained:
# [1] = target: Estrogen receptor beta (Homo sapiens) (UniProt Q92731); assay: qHTS assay to identify small molecule antagonists of the estrogen receptor beta (ER-beta) signaling pathway (AID 1259378; active = well fitted inhibition curve with a large enough effect in the signal ratio in the repeat runs, not every such curve was filed as active; the % refers to the signal ratio; note: potency is the fitted concentration of half-maximal effect)
# Outline: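 Antagonist mode: compounds added to beta-lactamase reporter HEK293T ER-beta-UAS cells stimulated with E2 (1nM final), 16 hr at 37C. LiveBLAzer B/G FRET substrate, 2 hours room temperature, fluorescence read-out.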
# [2] = qHTS assay to identify small molecule agonists of the androgen receptor (AR) signaling pathway in the presence of an antagonist - cell viability counter screen (AID 1259379); note: nearly all actives have a fitted effect of over 25% in size; note: potency is the fitted concentration of half-maximal effect
# Outline: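 Fluorescence from CellTiter-Fluor, added after 15 hr and read 1 hr later, gave cell viability. Cells were MDA-kb2 exposed to compounds (15 concentrations) in the presence of 3.0uM nilutamide at 37C, 0% CO2.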
# [3] = qHTS assay to identify small molecule agonists of the estrogen receptor beta (ER-beta) signaling pathway - cell viability counter screen (AID 1259380); note: nearly all actives have a fitted effect of over 30% in size; note: potency is the fitted concentration of half-maximal effect
# Outline: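 Same-well viability counter screen. Cells: ER-beta-UAS-bla HEK293T, plated 6 hr before compound, in 2% charcoal-stripped FBS. Compound exposure 16 hr, 37C; viability by CellTiter-Glo luminescence after 30 min at room temperature.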
# [4] = target: Androgen receptor (Homo sapiens) (UniProt P10275); assay: qHTS assay to identify small molecule agonists of the androgen receptor (AR) signaling pathway in the presence of an antagonist (AID 1259381; calls by dose curve; note: nearly all actives have a fitted effect of over 15% in size)
# Outline: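 Cells are MDA-kb2 (human breast carcinoma, MMTV-luc, AR/GR responsive). Nilutamide is present at 3.0uM final throughout; compounds are added at 15 concentrations and incubated 16hr at 37C before ONE-Glo luminescence detection.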
# [5] = qHTS assay to identify small molecule antagonists of the estrogen receptor beta (ER-beta) signaling pathway - cell viability counter screen (AID 1259382); note: nearly all actives have a fitted effect of over 55% in size; note: potency is the fitted concentration of half-maximal effect
# Outline: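 Following a 6 hr plating period, HEK293T cells carrying a UAS-driven beta-lactamase reporter under ER-beta control received compounds and 1nM E2 (final). After 16 hr at 37C and 2 hr substrate loading, CellTiter-Glo luminescence indicated viability.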
# [6] = target: Estrogen receptor (Homo sapiens) (UniProt P03372); assay: qHTS assay to identify small molecule agonists of the estrogen receptor alpha (ER-alpha) signaling pathway in the presence of an antagonist (AID 1259383; calls by dose curve; note: top concentration of the series differs between compounds; nearly all actives have a fitted effect of over 15% in size)
# Outline: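 Cells are hormone-deprived for 5 days (charcoal-stripped FBS, no phenol red), plated for 24hr, spiked with 10.0nM ICI-182,780, then dosed at 15 concentrations. After 22hr at 37C, ONE-Glo luminescence reports ERE-luciferase activity.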
# [7] = qHTS assay to identify small molecule agonists or antagonists of the thyroid stimulating hormone receptor (TSHR) signaling pathway - wild type cell line counter screen (AID 1259384; calls by dose curve)
# Outline: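 Counter screen in untransfected Hek293: compounds (15-point titration, triplicate) plus phosphodiesterase inhibitor Ro20-1724 added after 18 h plating; 30 min RT. Intracellular cAMP via competitive d2/cryptate immunoassay, 1 h incubation.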
# [8] = target: Thyrotropin receptor (Homo sapiens) (UniProt P16473); assay: qHTS assay to identify small molecule antagonists of the thyroid stimulating hormone receptor (TSHR) signaling pathway (AID 1259385; calls by dose curve; note: nearly all actives have a fitted effect of over 20% in size)
# Outline: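 Antagonist mode: compound-treated TSHR-expressing HEK293 cells were stimulated with 1.5 ng/mL TSH (final) in presence of Ro20-1724 for 30 min at RT. HTRF cAMP detection after 1 h; each compound tested at 15 concentrations, triplicate.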
# [9] = qHTS assay to identify small molecule agonists of the estrogen receptor alpha (ER-alpha) signaling pathway in the presence of an antagonist - cell viability counter screen (AID 1259386);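 note: series mostly up to about 92 µM; cells exposed to compounds for 22 h at 37 °C before the viability read; nearly all actives have a fitted effect of over 30% in size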
# Outline: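 Cells are starved of estrogens for 5 days in charcoal-stripped serum, seeded for 24hr and co-treated with ICI-182,780 (10.0nM final) and test compounds. After 22hr at 37C, viability is read as CellTiter-Fluor fluorescence.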
# [10] = target: Progesterone receptor (Homo sapiens) (UniProt P06401); assay: qHTS assay to identify small molecule agonists of the progesterone receptor (PR) signaling pathway (AID 1346784; calls by dose curve; note: nearly all actives have a fitted effect of over 30% in size)
# Outline: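 Reporter assay, GripTite PR-UAS-bla HEK 293T cells: 16 hr exposure to DMSO-dissolved compounds at 37C, 5% CO2, in steroid-depleted (2% charcoal-stripped FBS) medium; beta-lactamase measured by FRET fluorescence.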
# [11] = qHTS assay to identify small molecule antagonists of the progesterone receptor (PR) signaling pathway - cell viability counter screen (AID 1346798); note: nearly all actives have a fitted effect of over 50% in size; note: potency is the fitted concentration of half-maximal effect
# Outline: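 In the same plates used for the beta-lactamase readout, cell viability of compound- and R5020-treated PR-UAS-bla HEK293T cells (16 hr, 37C) was assessed by CellTiter-Glo luminescence.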
# [12] = qHTS assay to identify small molecule agonists of the progesterone receptor (PR) signaling pathway - cell viability counter screen (AID 1346799; calls by dose curve; note: nearly all actives have a fitted effect of over 45% in size; note: potency is the fitted concentration of half-maximal effect)
# Outline: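 Multiplexed viability read: CellTiter-Glo luminescence, 30 min RT, following LiveBLAzer FRET measurement on PR-UAS-bla HEK293T cells exposed to compounds 16 hr.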
# [13] = qHTS assay to identify small molecule antagonists of the TGF-beta/Smad signaling pathway - cell viability counter screen (AID 1346824); note: nearly all actives have a fitted effect of over 50% in size
# Outline: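 Cytotoxicity counter-screen run in the same wells as the beta-lactamase Smad reporter read: CellTiter-Glo luminescence after 30 min at room temperature. HEK 293T SBE-bla cells had 5 hr compound exposure at 37 C with TGF-beta1 (0.25 ng/mL stock).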
# [14] = qHTS assay to identify small molecule agonists of the TGF-beta/Smad signaling pathway - cell viability counter screen (AID 1346829); note: top concentration of the series differs between compounds; nearly all actives have a fitted effect of over 45% in size
# Outline: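 After overnight seating at 37 C and 5% CO2, reporter cells got compounds for 5 hr and FRET substrate for 2 hr; cell viability then came from CellTiter-Glo luminescence.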
# [15] = qHTS assay to identify small molecule agonists of the TGF-beta/Smad signaling pathway (AID 1346859; active = well fitted activation curve with a large enough effect in the signal ratio in the repeat runs, not every such curve was filed as active; the % refers to the signal ratio; note: series mostly up to about 77 µM)
# Outline: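 Screening used HEK 293T SBE-bla cells at 4,000/well. Test agents: 5 hr, 37 C. Detection: FRET substrate, 2 hr RT, then excitation 405 nm with emissions at 460 and 530 nm.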
# [16] = target: Progesterone receptor (Homo sapiens) (UniProt P06401); assay: qHTS assay to identify small molecule antagonists of the progesterone receptor (PR) signaling pathway (AID 1346795; active = well fitted inhibition curve with a large enough effect in the signal ratio in the repeat runs, not every such curve was filed as active; the % refers to the signal ratio; note: potency is the fitted concentration of half-maximal effect)
# Outline: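 Stimulus R5020 at 1 nM final; cells HEK293T PR-UAS-bla; medium with 2% charcoal-stripped FBS; compound exposure 16 hr at 37C, 5% CO2; detection by FRET beta-lactamase substrate, 2 hr, room temperature.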
# [17] = Human pregnane X receptor (PXR) small molecule agonists, qHTS cell viability counter screen (AID 1346977); note: nearly all actives have a fitted effect of over 50% in size; note: potency is the fitted concentration of half-maximal effect
# Outline: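 In each well, the PXR reporter HepG2 line was checked for viability: CellTiter-Fluor reagent added 23hr post-dosing, fluorescence read after 1hr incubation at 37C.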
# [18] = Caspase-3/7 induction in HepG2 cells by small molecules, qHTS assay (AID 1346978); note: nearly all actives have a fitted effect of over 15% in size; note: potency is the fitted concentration of half-maximal effect
# Outline: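 Caspase-3/7 induction was measured by Caspase-Glo 3/7 luminescence (30 min, room temperature) after a 17 hr compound exposure of wild-type HepG2 cells seeded at 2,000 per well and pre-incubated 5 hr.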
# [19] = target: Thyrotropin-releasing hormone receptor (Homo sapiens) (UniProt P34981); assay: qHTS assay to identify small molecule antagonists of the thyrotropin-releasing hormone receptor (TRHR) signaling pathway (AID 1346877; active = well fitted inhibition curve with a large enough effect in the repeat runs, not every such curve was filed as active; note: series mostly up to about 51 µM)
# Outline: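 Cells (TRHR-HEK293) are plated and kept 18 h at 37 °C/5% CO2. A calcium-sensitive dye is added for 2 h, compound follows for 5 min at room temperature, and TRH is then given at 1 nM final.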
# [20] = target: Thyrotropin-releasing hormone receptor (Homo sapiens) (UniProt P34981); assay: qHTS assay to identify small molecule agonists of the thyrotropin-releasing hormone receptor (TRHR) signaling pathway (AID 1346891; calls by dose curve; note: series mostly up to about 58 µM)
# Outline: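 Readout was intracellular calcium fluorescence in TRHR-Hek293 cells. Cells were incubated 18 h, dye-loaded 2 h at 37 °C, and treated with compound in agonist mode.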
# Sequence of Progesterone receptor (Homo sapiens) (P06401 whole entry, looked up): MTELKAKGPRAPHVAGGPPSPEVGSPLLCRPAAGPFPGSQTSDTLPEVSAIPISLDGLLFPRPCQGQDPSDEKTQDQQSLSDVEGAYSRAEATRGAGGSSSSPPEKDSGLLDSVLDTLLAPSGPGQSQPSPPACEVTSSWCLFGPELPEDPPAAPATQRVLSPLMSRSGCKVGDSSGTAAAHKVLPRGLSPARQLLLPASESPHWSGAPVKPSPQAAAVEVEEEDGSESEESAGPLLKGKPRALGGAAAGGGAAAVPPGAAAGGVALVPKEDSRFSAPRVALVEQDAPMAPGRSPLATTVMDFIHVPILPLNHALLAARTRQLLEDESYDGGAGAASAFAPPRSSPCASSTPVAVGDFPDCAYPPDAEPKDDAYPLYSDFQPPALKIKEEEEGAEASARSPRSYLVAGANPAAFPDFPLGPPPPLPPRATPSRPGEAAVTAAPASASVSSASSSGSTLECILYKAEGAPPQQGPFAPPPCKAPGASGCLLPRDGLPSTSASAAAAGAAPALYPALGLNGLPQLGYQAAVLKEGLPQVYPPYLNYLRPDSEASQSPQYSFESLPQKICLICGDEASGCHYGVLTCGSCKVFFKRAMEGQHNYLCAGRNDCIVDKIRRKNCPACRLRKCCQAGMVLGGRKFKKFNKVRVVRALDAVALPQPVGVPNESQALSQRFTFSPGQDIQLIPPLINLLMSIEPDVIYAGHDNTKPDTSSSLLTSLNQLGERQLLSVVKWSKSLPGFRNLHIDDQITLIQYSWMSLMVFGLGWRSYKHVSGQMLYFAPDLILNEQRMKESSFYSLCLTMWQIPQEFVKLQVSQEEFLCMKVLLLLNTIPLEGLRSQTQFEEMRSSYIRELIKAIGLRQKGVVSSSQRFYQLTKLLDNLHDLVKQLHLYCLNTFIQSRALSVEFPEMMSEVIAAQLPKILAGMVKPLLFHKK
# Sequence of Androgen receptor (Homo sapiens) (P10275 whole entry, looked up): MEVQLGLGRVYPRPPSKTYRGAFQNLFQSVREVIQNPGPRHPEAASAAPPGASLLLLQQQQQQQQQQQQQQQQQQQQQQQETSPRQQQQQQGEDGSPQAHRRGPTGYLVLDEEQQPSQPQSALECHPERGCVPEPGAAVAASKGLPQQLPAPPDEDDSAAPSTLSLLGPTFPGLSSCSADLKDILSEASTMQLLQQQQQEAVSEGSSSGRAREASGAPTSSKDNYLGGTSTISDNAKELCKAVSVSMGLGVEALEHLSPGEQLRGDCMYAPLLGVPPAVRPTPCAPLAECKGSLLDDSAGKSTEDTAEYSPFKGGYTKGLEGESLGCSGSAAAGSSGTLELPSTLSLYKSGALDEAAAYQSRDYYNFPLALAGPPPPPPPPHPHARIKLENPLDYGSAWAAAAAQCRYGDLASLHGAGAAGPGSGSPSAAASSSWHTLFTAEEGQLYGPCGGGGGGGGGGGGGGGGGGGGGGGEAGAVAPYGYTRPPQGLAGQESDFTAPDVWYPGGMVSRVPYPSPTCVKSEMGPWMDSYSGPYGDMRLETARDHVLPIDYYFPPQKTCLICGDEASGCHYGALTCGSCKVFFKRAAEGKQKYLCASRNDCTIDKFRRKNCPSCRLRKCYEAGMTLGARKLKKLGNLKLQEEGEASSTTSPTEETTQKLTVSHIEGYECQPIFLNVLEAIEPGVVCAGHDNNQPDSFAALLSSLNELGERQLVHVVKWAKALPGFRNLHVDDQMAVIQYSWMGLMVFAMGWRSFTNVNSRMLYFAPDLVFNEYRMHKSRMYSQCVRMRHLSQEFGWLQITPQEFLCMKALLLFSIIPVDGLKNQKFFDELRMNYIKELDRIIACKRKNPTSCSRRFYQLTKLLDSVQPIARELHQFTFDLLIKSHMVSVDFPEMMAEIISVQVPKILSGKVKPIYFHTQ
# Sequence of Thyrotropin-releasing hormone receptor (Homo sapiens) (P34981 whole entry, looked up): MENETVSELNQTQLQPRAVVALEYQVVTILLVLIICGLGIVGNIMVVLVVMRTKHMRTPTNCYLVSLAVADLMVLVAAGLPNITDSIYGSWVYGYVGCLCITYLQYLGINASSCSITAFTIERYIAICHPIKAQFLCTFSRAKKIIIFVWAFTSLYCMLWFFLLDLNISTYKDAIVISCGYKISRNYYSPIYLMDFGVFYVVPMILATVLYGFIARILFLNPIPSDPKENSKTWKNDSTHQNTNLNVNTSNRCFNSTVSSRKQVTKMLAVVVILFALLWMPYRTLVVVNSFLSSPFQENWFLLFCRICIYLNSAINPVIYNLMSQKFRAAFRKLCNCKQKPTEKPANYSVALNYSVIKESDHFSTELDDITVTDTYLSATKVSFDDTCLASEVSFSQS
# Sequence of Thyrotropin receptor (Homo sapiens) (P16473 whole entry, looked up): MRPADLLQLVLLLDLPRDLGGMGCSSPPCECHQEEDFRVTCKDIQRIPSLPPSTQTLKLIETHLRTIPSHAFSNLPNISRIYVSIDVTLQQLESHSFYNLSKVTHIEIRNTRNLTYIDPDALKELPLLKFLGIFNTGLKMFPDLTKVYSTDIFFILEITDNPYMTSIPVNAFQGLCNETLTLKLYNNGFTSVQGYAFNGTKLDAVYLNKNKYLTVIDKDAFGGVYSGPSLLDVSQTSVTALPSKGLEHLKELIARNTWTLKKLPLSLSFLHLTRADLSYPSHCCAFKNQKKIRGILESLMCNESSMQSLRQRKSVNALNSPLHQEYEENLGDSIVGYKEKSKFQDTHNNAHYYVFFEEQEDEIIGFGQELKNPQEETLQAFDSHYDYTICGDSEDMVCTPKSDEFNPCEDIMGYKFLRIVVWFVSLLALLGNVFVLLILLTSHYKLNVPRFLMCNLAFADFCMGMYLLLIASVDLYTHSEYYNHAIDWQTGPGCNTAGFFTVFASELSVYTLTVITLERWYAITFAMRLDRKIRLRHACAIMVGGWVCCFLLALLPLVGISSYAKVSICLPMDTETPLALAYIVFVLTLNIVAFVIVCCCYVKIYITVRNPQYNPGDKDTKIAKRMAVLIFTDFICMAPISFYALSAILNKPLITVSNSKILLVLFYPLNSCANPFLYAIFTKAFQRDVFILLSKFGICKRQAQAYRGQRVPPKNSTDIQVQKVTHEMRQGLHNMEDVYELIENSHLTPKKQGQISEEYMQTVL
# Sequence of Estrogen receptor (Homo sapiens) (P03372 whole entry, looked up): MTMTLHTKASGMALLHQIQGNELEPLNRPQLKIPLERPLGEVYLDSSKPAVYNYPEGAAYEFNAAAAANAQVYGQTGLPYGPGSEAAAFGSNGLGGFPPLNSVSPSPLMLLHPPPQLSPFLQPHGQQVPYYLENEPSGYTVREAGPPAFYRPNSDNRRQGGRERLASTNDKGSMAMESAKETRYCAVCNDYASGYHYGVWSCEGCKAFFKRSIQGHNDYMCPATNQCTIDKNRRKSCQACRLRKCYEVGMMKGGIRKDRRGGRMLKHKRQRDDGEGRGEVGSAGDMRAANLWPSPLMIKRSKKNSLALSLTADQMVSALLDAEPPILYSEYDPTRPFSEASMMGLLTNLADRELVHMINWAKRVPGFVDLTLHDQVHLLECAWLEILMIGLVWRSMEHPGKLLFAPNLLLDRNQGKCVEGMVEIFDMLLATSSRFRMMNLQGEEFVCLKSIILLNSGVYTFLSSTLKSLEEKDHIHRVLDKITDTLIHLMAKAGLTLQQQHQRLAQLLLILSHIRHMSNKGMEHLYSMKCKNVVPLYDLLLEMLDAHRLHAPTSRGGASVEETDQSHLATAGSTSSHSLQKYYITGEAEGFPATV
# Sequence of Estrogen receptor beta (Homo sapiens) (Q92731 whole entry, looked up): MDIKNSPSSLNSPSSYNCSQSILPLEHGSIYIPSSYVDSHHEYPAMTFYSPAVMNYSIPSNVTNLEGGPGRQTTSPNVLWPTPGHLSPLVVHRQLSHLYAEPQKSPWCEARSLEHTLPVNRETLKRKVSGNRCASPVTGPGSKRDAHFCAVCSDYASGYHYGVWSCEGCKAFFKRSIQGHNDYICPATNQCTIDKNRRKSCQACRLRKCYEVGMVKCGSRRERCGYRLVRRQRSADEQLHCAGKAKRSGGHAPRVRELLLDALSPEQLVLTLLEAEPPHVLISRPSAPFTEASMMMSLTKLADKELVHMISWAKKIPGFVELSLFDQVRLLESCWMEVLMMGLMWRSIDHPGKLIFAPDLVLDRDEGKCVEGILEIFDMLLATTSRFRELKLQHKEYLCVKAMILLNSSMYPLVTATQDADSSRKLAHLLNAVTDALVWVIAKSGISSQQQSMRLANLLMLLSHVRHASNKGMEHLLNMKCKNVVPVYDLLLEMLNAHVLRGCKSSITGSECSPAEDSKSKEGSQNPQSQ
SMILES,Potency [1],Potency [2],Potency [3],Potency [4],Potency [5],Potency [6],outcome [7],Potency [8],Potency [9],outcome [10],Potency [11],Potency [12],Potency [13],Potency [14],Potency [15],Potency [16],Potency [17],Potency [18],Potency [19],Potency [20]
C[C@@H]1CC[C@H]2C(C)(C)[C@H]3C[C@@]12CC[C@@]3(C)O,inactive,inactive,inactive,inactive,inactive,inactive,inactive,inactive,inactive,inactive,inactive,inactive,inactive,inactive,inactive,,,,,
OCCCS,inactive,inactive,inactive,inactive,inactive,inactive,inactive,inactive,inactive,inactive,inactive,inactive,inactive,inactive,inactive,inactive,inactive,inactive,,
COc1ccc(-n2nc(CCC(=O)N(C)O)cc2-c2ccc(Cl)cc2)cc1,7.5 µM (active),inactive,7.5 µM (active),inactive,,inactive,inactive,inactive,inactive,,,,inactive,inactive,inactive,,,inactive,inactive,inactive
CC(=O)C=O,inactive,inactive,inactive,inactive,inactive,inactive,,,inactive,inactive,inactive,inactive,inactive,inactive,inactive,inactive,inactive,inactive,,
COCC(=O)O[C@]1(CCN(C)CCCc2nc3ccccc3[nH]2)CCc2cc(F)ccc2[C@@H]1C(C)C,11.9 µM (active),23.7 µM (active),21.1 µM (active),inactive,18.8 µM (active),inactive,inactive,,inactive,,26.6 µM (active),21.1 µM (active),,,inactive,26.6 µM (active),23.7 µM (active),26.6 µM (active),inactive,inactive
CCOCOCC,inactive,inactive,inactive,inactive,inactive,inactive,inactive,inactive,,inactive,inactive,inactive,inactive,inactive,inactive,inactive,inactive,inactive,,inactive
CC(C)(C)c1cc(CCC(=O)NCCCCCCNC(=O)CCc2cc(C(C)(C)C)c(O)c(C(C)(C)C)c2)cc(C(C)(C)C)c1O,inactive,inactive,inactive,,inactive,inactive,inactive,inactive,inactive,inactive,inactive,inactive,inactive,inactive,inactive,inactive,inactive,inactive,inactive,inactive

# Reference: PubChem BioAssay (Tox21)
